biological target: T1, ETS1 (UniProt P14921); test: ETS1 binding intensity (PBM fluorescence), ETS1 alone (arbitrary fluorescence units); higher = stronger binding; conditions: ETS1 concentration 1 nM; RUNX1 concentration 0 nM
T1 sequence: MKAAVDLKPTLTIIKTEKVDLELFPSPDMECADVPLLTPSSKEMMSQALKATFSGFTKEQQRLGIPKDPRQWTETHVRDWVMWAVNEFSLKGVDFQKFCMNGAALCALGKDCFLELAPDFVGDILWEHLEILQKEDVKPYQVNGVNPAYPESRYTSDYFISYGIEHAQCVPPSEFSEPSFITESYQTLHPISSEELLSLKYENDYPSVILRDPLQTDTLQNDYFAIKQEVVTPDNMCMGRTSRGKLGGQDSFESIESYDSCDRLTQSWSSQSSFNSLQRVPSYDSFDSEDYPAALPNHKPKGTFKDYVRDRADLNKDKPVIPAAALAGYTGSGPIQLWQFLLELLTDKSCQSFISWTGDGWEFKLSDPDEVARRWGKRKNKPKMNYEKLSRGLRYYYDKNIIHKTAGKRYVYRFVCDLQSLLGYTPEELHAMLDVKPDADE
Method: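 Cooperative genomic-context PBM: 36-bp genomic probes with neighbouring ETS1 and RUNX1 sites, double-stranded on Agilent 4x180k arrays. Full-length recombinant human ETS1 (1 nM) was incubated alone or with RUNX1 (25 nM) and detected with anti-ETS1 antibody plus Alexa488 secondary. Value is the median fluorescence intensity over 4 replicate spots; the ETS1+RUNX1 data were normalised to the ETS1-only data using probes without RUNX1 sites. The 36-bp variable region sits on the array probe with constant linker/primer flanks that are not printed.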

| Sequence | ETS1 binding intensity |
| --- | --- |
| CCTCTTGGTTTCCTGTCCCTCACCACAAGAAGCAGT | 625 |
| TGCCCCCTCCCCCTTCCGCTGTGGCCACCGGCTTTG | 764 |
| AAGGTGGAAAAAGGATGTGGTTCTAAGCTGGCTTCT | 887 |
| AACAACTGACCGGACAGAACACAGCCACAAAACACG | 606 |
| GCGCCCGGAAGGAAGGCTGGGGTAGGTTGTGGTTTC | 476 |
| CAGGAGCAGTGTAGAGGAAGTGGTTTCCATCACGGA | 2630 |
| AGCCGGAGGCGGAAGGAGCAGCGCTACCGCAGCGTC | 639 |
| ACCTGTAGGCGGAAGTCTGTGGCTTTATTTACACAG | 2340 |
| ACACCCCAGGAAGTGGCAGAGACCACAACAAGTCAG | 704 |
| CTCAGGGTACCAGGATGTGGTTTAGCTTAGGGGTGG | 1840 |
| TTACGTTAAGGAGGAAACTCTGTGGTTAAACTGTAG | 597 |
| CTCCATCTGCCCGGAAAACCGCAGCCGCCCCAACCT | 841 |
| TACCACTGAAAGGATGTGCGGGTAGAAATGAGCAAT | 830 |
| GGGCAGCAGCAGACCGGAAACCACAGCCGACTAAGA | 10700 |
| GTCAGGAAACACATAGTTGTGTTTAACCTCAGGAAA | 466 |
| GGTCCGGATGTATAAAGCGCGGCCCCCTGCGGGGAG | 910 |
| GTACTGAGTCACAGGAAACCACAAGGGAAGGGTCCC | 2510 |
| TGCCGCGGATACCCAGCCAGCGGCAGTGCGGTTAAC | 349 |
| TGTCGTACATTTCCGCCTTGTGGGCACAATCTGATT | 965 |
| AGAATCGCATCAGGATGTGGTGAGGGAGCACATTTG | 948 |

| Sequence | ETS1 binding intensity |
| --- | --- |
| CTCCTTCCTGATCGGGCAGGAACTAACCACAGGAGG | 1060 |
| ACGTACGGGATGTGGGAGGTTTGTTTTGACCACACC | 492 |
| TTGATTGGAGCAGGATGTGGTCAGAACAGTATGCAG | 3190 |
| GTAAAAGAGGAAGTAACACCTCCTTGCGGTTGAGAC | 1450 |
| CTCCCACATCCGAAGCGGCGCAACCCACAACAGCCT | 445 |
| GATTGTTATGTCCGGAAACCGCTTATCAGAGCCCTG | 2870 |
| GGAAAGCGGAAGAAAAAAGCAAGATGGGACCGCAAG | 445 |
| GGGATCTACTTCCTCTCTCGGCCGCGGCCGCAGCAC | 790 |
| CCGCTTCCGGGACGCGAATCGCTCTGCGGCTGCGTC | 556 |
| AGCTGTTTGGTCACAGGATGTGGTTATTAGAATAGG | 4800 |
| AGGTTGAAAGCACTTCCGCTGCGGCCCCCGTAGGAA | 3040 |
| TCATTTCCTCTGGTGTTATTGTGTTGTGGTTTTAAG | 417 |
| GGCAACCCAAGGAAGTATCTCTGAAACCACACAACA | 540 |
| GTACGACAGCGGGTTCCGGTGACCACGAAGGCGGCA | 404 |
| CAGTTCCAGGAAGCAGCCCCAAGCTTGTGGCCCTGA | 526 |
| CACTTGTCCTTCCTGGCCTGCGGCCGCCACCACTTC | 443 |
| GCAGAGAGGAAGTGTGGGGGTGGAGGAGGCCGCAGA | 681 |
| AGCCCGCCGGAAACTAGCGTCACCGCGCCAAGGTTC | 1440 |
| TCCTTAATGGTTCCGGCGGCAGGGACCGCAGCGACG | 460 |
| TAAATACCTCACAGGAAATTTGAGGTTGGATGAGAT | 2010 |
